Source: the supplement of paper PMC9844399
Structures can show the parent of a compound that is named as a salt.

system: HeLa; assay: nuclear count per well, robust Z-score vs DMSO; higher = more cells (less toxicity); details: 10 µM; 6 h
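Wherever MALAT1 nuclear FISH intensity, robust Z-score vs DMSO is given: High-content confocal imaging of branched-DNA amplified FISH in 384-well plates, Hoechst-defined nuclei, score is well value minus plate DMSO median over DMSO robust SD, four wells per compound.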
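Wherever nuclear count per well, robust Z-score vs DMSO is given: Hoechst-stained nuclei counted by automated confocal imaging of four fields per well in 384-well plates, with the robust Z-score based on the per-plate DMSO median and robust SD.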

Row | SMILES | nuclear count per well
1 | C=CC[C@@H]1/C=C(\C)C[C@H](C)C[C@H](OC)[C@H]2O[C@@](O)(C(=O)C(=O)N3CCCC[C@H]3C(=O)O[C@H](/C(C)=C/[C@@H]3CC[C@@H](O)[C@H](OC)C3)[C@H](C)[C@@H](O)CC1=O)[C@H](C)C[C@@H]2OC | 0.344
2 | Cn1ccnc1S [Methimazole] | -0.461
3 | Nc1ccc(S(N)(=O)=O)cc1 [Sulfanilamide] | -0.504
4 | COc1ccc(Cl)cc1C(=O)NCCc1ccc(S(=O)(=O)NC(=O)NC2CCCCC2)cc1 [Glyburide] | -0.179
5 | C=C1/C(=C\C=C2/CCC[C@]3(C)[C@@H]([C@H](C)/C=C/[C@@H](O)C4CC4)CC[C@@H]23)C[C@@H](O)C[C@@H]1O [Calcipotriene] | -0.612
6 | CNC(C)C1CCC(N)C(OC2C(N)CC(N)C(OC3OCC(C)(O)C(NC)C3O)C2O)O1 (configuration not stated) [Gentamicin] | 0.347
7 | NCCCCCC(=O)O [Aminocaproic Acid] | -0.281
8 | CN1CCN(C(c2ccccc2)c2ccc(Cl)cc2)CC1 (configuration not stated) | 0.39
9 | CC(=O)NC[C@H]1CN(c2ccc(N3CCOCC3)c(F)c2)C(=O)O1 [Linezolid] | 0.483
10 | CCC(NC(=O)C(CC(C)C)NC(=O)OCc1ccccc1)C(=O)C(=O)NCCCN1CCOCC1 (configuration not stated) [Calpain Inhibitor XI] | 0.789
11 | Nc1ccn([C@@H]2CS[C@H](CO)O2)c(=O)n1 [Lamivudine] | 0.0223
12 | O=C(O)c1ccc2c3c1cccc3c(=O)n1c3ccccc3nc21 [STO-609-acetic acid] | -0.506

system: HeLa; assay: MALAT1 nuclear FISH intensity, robust Z-score vs DMSO; higher = more nuclear MALAT1 lncRNA, active = -3 or less; details: 10 µM; 6 h

Row | SMILES | MALAT1 nuclear FISH intensity
13 | C[C@]12CC[C@@H]3c4ccc(OS(=O)(=O)O)cc4CC[C@H]3[C@@H]1CCC2=O [Estropipate] | 0.478 (inactive)
14 | CC1(C)S[C@@H]2[C@H](NC(=O)COc3ccccc3)C(=O)N2[C@H]1C(=O)O [Penicillin V Potassium] | -1.43 (inactive)
15 | CCCNC(C)C(=O)Nc1c(C)csc1C(=O)OC (configuration not stated) | -0.749 (inactive)
16 | CC(=O)Oc1ccccc1C(=O)O [Acetylsalicylic acid] | -1.02 (inactive)
17 | COc1cc2c3cc1Oc1c(OC)c(OC)cc4c1[C@@H](Cc1ccc(OC(=O)c5ccc([N+](=O)[O-])cc5)c(c1)Oc1ccc(cc1)C[C@@H]3N(C)CC2)N(C)CC4 [E6 berbamine] | -1.22 (inactive)
18 | O=C1NC(=O)C(c2ccccc2[N+](=O)[O-])=C1Nc1ccc(O)c(Cl)c1 | -1.18 (inactive)
19 | CC(=O)OCC[N+](C)(C)C [Acetylcholine Chloride] | -0.555 (inactive)
20 | CC(C)(C#N)c1cc(Cn2cncn2)cc(C(C)(C)C#N)c1 [Anastrozole] | -0.23 (inactive)
21 | C[C@H]1COC2=C1C(=O)C(=O)c1c2ccc2c1CCCC2(C)C [Cryptotanshinone] | -0.131 (inactive)
22 | CCCCC/C=C\C\C=C/C=C/C=C/[C@@H](SC[C@H](N)C(=O)NCC(=O)O)[C@@H](O)CCCC(=O)O [Leukotriene D4] | 0.618 (inactive)
23 | CN1[C@@H]2CC[C@H]1C[C@@H](OC(c1ccccc1)c1ccccc1)C2 [Benztropine Mesylate] | -0.262 (inactive)
24 | CCCCCOC(=O)Nc1nc(=O)n([C@@H]2O[C@H](C)[C@@H](O)[C@H]2O)cc1F [Capecitabine] | -0.174 (inactive)
25 | O=C(O)C(O)C(O)C(=O)O (configuration not stated) [Tartaric acid] | 0.736 (inactive)
26 | CCN1CC(CCN2CCOCC2)C(c2ccccc2)(c2ccccc2)C1=O (configuration not stated) | -0.153 (inactive)
27 | CCCCC[C@H](O)/C=C/C1=C(C/C=C\CCCC(=O)O)C(=O)CC1 [Prostaglandin B2] | 0.128 (inactive)
28 | CO[C@H]1/C=C/O[C@@]2(C)Oc3c(C)c(O)c4c(O)c(c(/C=N/N5CCN(C)CC5)c(O)c4c3C2=O)NC(=O)/C(C)=C\C=C\[C@H](C)[C@H](O)[C@@H](C)[C@@H](O)[C@@H](C)[C@H](OC(C)=O)[C@@H]1C [Rifampin (Rifampicin)] | 0.793 (inactive)
29 | CS(=O)(=O)CCNCc1ccc(-c2ccc3ncnc(Nc4ccc(OCc5cccc(F)c5)c(Cl)c4)c3c2)o1 [Lapatinib Ditosylate] | 3.02 (inactive)
30 | CN(C)CCC[C@@]1(c2ccc(F)cc2)OCc2cc(C#N)ccc21 [Escitalopram] | 0.947 (inactive)
31 | N=C(N)NC(=N)NCCc1ccccc1 [Phenformin hydrochloride] | -0.626 (inactive)
32 | C[C@H]1c2cccc(O)c2C(=O)C2=C(O)[C@]3(O)C(=O)C(C(N)=O)=C(O)[C@@H](N(C)C)[C@@H]3[C@@H](O)[C@@H]21 | 1.19 (inactive)

Row | SMILES | MALAT1 nuclear FISH intensity
33 | CC(C)(C)C(=O)OCOP(=O)(COCCn1cnc2c(N)ncnc21)OCOC(=O)C(C)(C)C [Adefovir Dipivoxil] | -0.212 (inactive)
34 | CN[C@@H]1[C@H](O[C@H]2[C@H](O[C@H]3[C@H](O)[C@@H](O)[C@H](N=C(N)N)[C@@H](O)[C@@H]3N=C(N)N)O[C@@H](C)[C@]2(O)C=O)O[C@@H](CO)[C@H](O)[C@H]1O [Streptomycin Sulfate] | -0.687 (inactive)
35 | Oc1ccc(/C=C/c2cc(O)cc(O)c2)cc1 [Resveratrol] | -0.679 (inactive)
36 | CO[C@H]1C[C@@H]2CC[C@@H](C)[C@@](O)(O2)C(=O)C(=O)N2CCCC[C@H]2C(=O)O[C@H]([C@H](C)C[C@@H]2CC[C@@H](OC(=O)C(C)(CO)CO)[C@H](OC)C2)CC(=O)[C@H](C)/C=C(\C)[C@@H](O)[C@@H](OC)C(=O)[C@H](C)C[C@H](C)/C=C/C=C/C=C/1C [Temsirolimus] | 1.29 (inactive)
37 | CN1CC(=O)N2[C@H](c3ccc4c(c3)OCO4)c3[nH]c4ccccc4c3C[C@@H]2C1=O [Tadalafil] | -0.53 (inactive)
38 | CNC(=O)c1cnn(-c2nc(N)c3ncn([C@@H]4O[C@H](CO)[C@@H](O)[C@H]4O)c3n2)c1 [Regadenoson] | -1.63 (inactive)
39 | C/C=C/C/C=C/CCC(=O)[C@H]1O[C@H]1C(N)=O [Cerulenin] | 2.05 (inactive)
40 | Cc1ccc(C(=O)Nc2ccc(S(=O)(=O)O)c3cc(S(=O)(=O)O)cc(S(=O)(=O)O)c23)cc1NC(=O)c1cccc(NC(=O)Nc2cccc(C(=O)Nc3cc(C(=O)Nc4ccc(S(=O)(=O)O)c5cc(S(=O)(=O)O)cc(S(=O)(=O)O)c45)ccc3C)c2)c1 [Suramin sodium salt] | -0.553 (inactive)
41 | C=CC[C@@H]1/C=C(\C)C[C@H](C)C[C@H](OC)[C@H]2O[C@@](O)(C(=O)C(=O)N3CCCC[C@H]3C(=O)O[C@H](/C(C)=C/[C@@H]3CC[C@@H](O)[C@H](OC)C3)[C@H](C)[C@@H](O)CC1=O)[C@H](C)C[C@@H]2OC | 0.0213 (inactive)
42 | Cn1ccnc1S [Methimazole] | -0.992 (inactive)
43 | Nc1ccc(S(N)(=O)=O)cc1 [Sulfanilamide] | -0.47 (inactive)
44 | COc1ccc(Cl)cc1C(=O)NCCc1ccc(S(=O)(=O)NC(=O)NC2CCCCC2)cc1 [Glyburide] | -0.00626 (inactive)
45 | C=C1/C(=C\C=C2/CCC[C@]3(C)[C@@H]([C@H](C)/C=C/[C@@H](O)C4CC4)CC[C@@H]23)C[C@@H](O)C[C@@H]1O [Calcipotriene] | -0.209 (inactive)
46 | CNC(C)C1CCC(N)C(OC2C(N)CC(N)C(OC3OCC(C)(O)C(NC)C3O)C2O)O1 (configuration not stated) [Gentamicin] | -0.365 (inactive)
47 | NCCCCCC(=O)O [Aminocaproic Acid] | -0.314 (inactive)
48 | CN1CCN(C(c2ccccc2)c2ccc(Cl)cc2)CC1 (configuration not stated) | 0.624 (inactive)
49 | CC(=O)NC[C@H]1CN(c2ccc(N3CCOCC3)c(F)c2)C(=O)O1 [Linezolid] | -1.13 (inactive)
50 | CCC(NC(=O)C(CC(C)C)NC(=O)OCc1ccccc1)C(=O)C(=O)NCCCN1CCOCC1 (configuration not stated) [Calpain Inhibitor XI] | 1.21 (inactive)
51 | Nc1ccn([C@@H]2CS[C@H](CO)O2)c(=O)n1 [Lamivudine] | -0.384 (inactive)
52 | O=C(O)c1ccc2c3c1cccc3c(=O)n1c3ccccc3nc21 [STO-609-acetic acid] | -1.59 (inactive)
